Results as given in PubChem BioAssay AID720517 (National Center for Advancing Translational Sciences (NCATS), 2013).
Results filed as inconclusive are left out. Where a call stands in place of a potency, no number is given. Activity calls are given as the source filed them. Calls follow the shape of the dose curve; as a rule, active = well fitted activation curve with a large enough effect; inconclusive = small, poorly fitted or top-dose-only effect; inactive = flat fitted curve, though single readings scatter.

assay: qHTS for Inhibitors of Cell Surface uPA Generation: FP59 Counterscreen for Cherry-picked Compounds; conditions: FP59 anthrax toxin cytotoxicity counterscreen, cells; series mostly up to 115 µM
Potency is read from the fitted curve at half-maximal effect.

Structure (SMILES) | Potency
C/C=C(/C(=C/C)c1ccc(O)cc1)c1ccc(O)cc1 | inactive
COc1ccc(NC(=O)/C(N=Nc2cc(S(=O)(=O)Nc3ccc(OC)cc3)ccc2OC)=C(\C)O)cc1 | inactive
O=C(NC(=S)Nc1c(F)cc(F)cc1Br)c1ccc2c(c1)OCCO2 | inactive
Cc1ccc(/C=C/C(=O)O)cc1S(=O)(=O)N1CCc2ccccc21 | inactive
COc1ccc(Cc2nnc(Nc3ccc(C)cc3)o2)cc1OC | inactive
CC(=O)c1ccc(N=C2SCCCN2C(=O)C2CCCCC2)cc1 | inactive
CCN(CC(=O)Nc1c(F)cccc1F)C(=O)c1ccc(-c2ccc(C(C)=O)cc2)o1 | inactive
O=C(CCS(=O)(=O)c1ccc2c(c1)NC(=O)CS2)NCc1cccs1 | inactive
Cc1cc(=O)[nH]c2c(C)cc(S(=O)(=O)Nc3ccc(O)cc3)cc12 | inactive
Cc1ccc(C2=NS(=O)(=O)N(C)C(C(=O)NC3CCCC3)=C2)cc1 | inactive
COc1ccc(C[C@@H]2OC3(C=CC(=O)C=C3)O[C@H]2Cc2ccc(OC)cc2)cc1 | inactive
Cc1nn(CC(=O)OCC(=O)NC(C)c2ccccc2)c(C)c1[N+](=O)[O-] (centres undefined) | inactive
O=c1[nH]c(SCc2cccc(Cl)c2)nc2ccccc12 | inactive
CCCNC(=O)C1CCC(CNS(=O)(=O)c2ccc3c(c2)CC(C)N3C(C)=O)CC1 (centres undefined) | inactive
O=C1CCCC/C1=C\Nc1ccc(S(=O)(=O)Nc2cnc3ccccc3n2)cc1 | inactive
CN(C)C(=O)NC(NC(=S)Nc1ccccc1)C(Cl)(Cl)Cl (centres undefined) | inactive
COc1ccc2nc(SC(C)C(=O)NC3(C#N)CCCCC3)[nH]c2c1 (centres undefined) | inactive
CCOc1cc(C(=S)N2CCOCC2)ccc1OC(=O)c1cccc(C)c1 | inactive
Cc1nc2ccccc2c2oc(C(=O)Nc3ccc4c(c3)OCCO4)cc12 | inactive
Cc1ccc(S(=O)(=O)N2CCC(C(=O)OC(C)C(=O)NC3CCCCC3C)CC2)cc1 (centres undefined) | inactive

Structure (SMILES) | Potency
Cc1ccnc(N2CCN(C(=O)CSc3nc4ccccc4nc3N3CCC(C)CC3)CC2)c1 | 65.6 µM (active)
COc1ccc(-n2ncc3c(=O)n(CC(=O)NC(C)C)cnc32)cc1 | inactive
CC(=O)Nc1ccc(NC(=O)CCCCCN2C(=O)c3ccccc3C2=O)cc1 | inactive
COc1cc2cc(CN(CCN3CCOCC3)C(=O)Nc3ccc(F)cc3)c(=O)[nH]c2cc1OC | inactive
O=C(Cc1ccc(Cl)cc1)NC(=S)Nc1ccccc1O | inactive
CCn1c(SC(C)C(=O)NC2CCCC2)nc2cc(S(N)(=O)=O)ccc21 (centres undefined) | inactive
CCOc1ccc(OCC)c(NC(=O)c2ccc(CNc3c(N4CCCC4)c(=O)c3=O)cc2)c1 | inactive
Cc1cc(=O)n2nc(N3CCCC(C(=O)NCc4ccc(Cl)cc4)C3)sc2n1 (centres undefined) | inactive
CC(C(=O)Nc1nccs1)c1ccc([N+](=O)[O-])cc1 (centres undefined) | inactive
COc1ccc(/C(C)=N/N2CCOCC2)c(O)c1 | inactive
C/C(=N\NC(=S)NC(C)C)c1ccc(Cl)s1 | inactive
CN1CC[C@]23c4ccccc4N[C@H]1[C@]21CCN(C)[C@H]3Nc2ccccc21 | inactive
Cc1ccc2nc(Nc3ccc(Cl)cc3)c3nncn3c2c1 | inactive
Cc1cc(C)cc(NC(=O)C(OC(=O)c2ccc(O)cc2)c2ccccc2)c1 (centres undefined) | inactive
CN(C)CCNC(=O)Nc1ccc([N+](=O)[O-])cc1 | inactive
CCCCn1c(N)c(N(Cc2ccccc2OC)C(=O)COc2ccc(C)cc2)c(=O)[nH]c1=O | inactive
NC(=O)c1ccc(NC(=O)CN2CCN(S(=O)(=O)c3ccc4ccccc4c3)CC2)cc1 | inactive
CN(Cc1ccc(C(C)(C)C)cc1)C(=O)Cc1ccc(S(=O)(=O)N2CCOCC2)s1 | inactive
COc1ccc(CCNC(=O)Cn2c(=O)n(-c3cc(F)ccc3F)c(=O)c3sccc32)cc1OC | inactive
